We go through 18 compounds from publication PMC5540273 (PLoS ONE, 2017).

Test systems include LYN; MAK; MAP3K15; MAP3K1; MAP3K2; MAP3K3; MAP3K4; MAP4K2; MAP4K3.
What all share (details): concentration: 1 μM, replicates: in singlicate; n = 1
In another test the test system is T1, LZK.
T1 construct: gene MAP3K13
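Also: KINOMEscan kinase panel screen.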

As to `Cc1csc(-c2nc(Nc3ccncc3)c3ccccc3n2)n1` [GW869640], the “%Inh” value in the test with LYN is on record as 0%; in the test with LZK, 20%; in the test on MAK, 2%; in the test on MAP3K15, 35%; in the test with MAP3K1, 35%; with MAP3K2, 38%. For the same compound, the “%Inh” value is 1% in the test with MAP3K3, 2% with MAP3K4, 34% in the test with MAP4K2 and 0% in the test with MAP4K3.
As to `Cc1cc(-c2ccc3c(c2)CC[C@@H](N[C@@H](C)c2ccccc2)C3)cnc1N.Cl` [GW412617], the “%Inh” value with LYN is listed as 0%; with LZK it was 7%; with MAK it was 15%; in the test with MAP3K15, 0%; in the test on MAP3K1, 17%; with MAP3K2 it was 20%. In addition, the “%Inh” value with MAP3K3 stood at 0%; in the test with MAP3K4 it was 0%; in the test with MAP4K2 it was 97.4%; with MAP4K3, 36%.
For the compound `Cl.c1ccc(-c2n[nH]cc2-c2ccnc(-c3ccc(CN4CCOCC4)cc3)c2)nc1` [GW776245], the “%Inh” value in the test on LYN came out at 6%; with LZK, 0%; in the test on MAK it was 0%; in the test on MAP3K15 it was 0%; in the test on MAP3K1 it was 0%; with MAP3K2 it was 18%. Also, the “%Inh” value in the test with MAP3K3 came to 17%; with MAP3K4, 9%; with MAP4K2 it was 0%; in the test on MAP4K3, 0%.
Turning to `O=C(Nc1n[nH]c2nc(-c3nccs3)c(Br)cc12)C1CC1` [SB-742251], the “%Inh” value stood at 19% in the test with LYN; 26% with LZK; 33% in the test on MAK; 0% in the test on MAP3K15; 21% with MAP3K1; 0% in the test with MAP3K2. Besides, the “%Inh” value in the test on MAP3K3, in the test with MAP3K4, in the test on MAP4K2 and in the test on MAP4K3 was 0% in each case.
As to `Cc1ccc(NC(=O)Nc2cccc(Cl)c2)cc1-c1ccc(C(=O)Nc2ccncc2)cc1` [GSK1398468], the “%Inh” value with LYN was determined as 0%; in the test with LZK, 0%; with MAK, 19%; in the test with MAP3K15 it was 0%; in the test with MAP3K1, 0%; in the test with MAP3K2, 0%. Also, the “%Inh” value in the test on MAP3K3 is reported as 0%; in the test on MAP3K4, 7%; with MAP4K2 it was 0%; with MAP4K3 it was 0%.
For `COc1ccc(Nc2nccc(-c3cccc(NC(=O)c4cc5cc(F)ccc5[nH]4)c3)n2)cc1` [GSK1229782], the “%Inh” value amounted to 0% with LYN; 33% in the test with LZK; 36% in the test on MAK; 0% in the test with MAP3K15; 5% in the test on MAP3K1; 38% in the test with MAP3K2. Further, the “%Inh” value in the test with MAP3K3 was 0%; in the test with MAP3K4, 21%; with MAP4K2 it was 0%; in the test on MAP4K3, 0%.
Take `CC(=O)Nc1nc2cnc(Nc3cc(NC(=O)c4cccc(CCC#N)c4)ccc3C)nc2s1`: the “%Inh” value in the test with LYN worked out at 25%; with LZK, 24%; with MAK, 0%; in the test with MAP3K15, 8%; in the test on MAP3K1, 0%; in the test on MAP3K2, 0%. The “%Inh” value with MAP3K3 came out at 20%; with MAP3K4 it was 0%; with MAP4K2, 0%; in the test with MAP4K3, 0%.
Regarding `O=C(Nc1n[nH]c2cc(-c3cccc(F)c3F)ccc12)C1CC1` [SB-733894], the “%Inh” value turned out to be 0% in the test on LYN; 100% in the test with LZK; 21% with MAK; 0% with MAP3K15; 4% with MAP3K1; 6% in the test on MAP3K2. Also, the “%Inh” value with MAP3K3 turned out to be 30%; with MAP3K4 it was 0%; in the test on MAP4K2, 0%; in the test on MAP4K3, 12%.
`Nc1ncnc2[nH]c(-c3ccccc3)nc12` [AH5015]: the “%Inh” value stood at 7% in the test on LYN; 0% in the test with LZK; 0% in the test on MAK; 0% in the test with MAP3K15; 16% with MAP3K1; 0% in the test on MAP3K2. Besides, the “%Inh” value with MAP3K3, with MAP3K4, in the test on MAP4K2 and with MAP4K3 was 0% throughout.
Regarding `Cl.NC(=O)c1cccc(Nc2nccc(Nc3ccc(Oc4cccc(Cl)c4)c(Cl)c3)n2)c1` [GW659008], the “%Inh” value with LYN stood at 29%; in the test with LZK, 19%; in the test on MAK, 9%; with MAP3K15 it was 0%; with MAP3K1, 3%; with MAP3K2, 0%. The “%Inh” value worked out at 0% in the test with MAP3K3, 33% in the test with MAP3K4, 0% with MAP4K2 and 0% in the test on MAP4K3.
`O=C1NC(=O)C(N2CCc3ccccc32)=C1c1ccccc1Cl` [SB-373598]: the “%Inh” value in the test with LYN was determined as 17%; in the test on LZK, 0%; in the test with MAK, 9%; in the test with MAP3K15, 9%; with MAP3K1 it was 23%; in the test with MAP3K2, 4%. The “%Inh” value is given as 4% in the test with MAP3K3, 29% with MAP3K4, 21% with MAP4K2 and 1% with MAP4K3.
Take `Cc1ccc(C(=O)Nc2ccc(Nc3ccnc4cc(-c5ccccn5)ccc34)cc2O)cc1.Cl` [GW440146]: the “%Inh” value amounted to 44% with LYN; 10% in the test with LZK; 25% in the test on MAK; 21% in the test with MAP3K15; 3% in the test with MAP3K1; 0% in the test on MAP3K2. Moreover, the “%Inh” value was 0% in the test with MAP3K3, 25% with MAP3K4, 0% with MAP4K2 and 0% with MAP4K3.
As for `Cc1cccc(-c2nc(Nc3ccc4[nH]ncc4c3)c3ccccc3n2)n1` [GW857175], the “%Inh” value in the test with LYN was determined as 17%; in the test with LZK it was 10%; in the test with MAK it was 0%; in the test on MAP3K15, 0%; with MAP3K1, 38%; in the test with MAP3K2, 36%. For the same compound, the “%Inh” value in the test with MAP3K3 worked out at 0%; with MAP3K4 it was 14%; in the test with MAP4K2 it was 39%; in the test on MAP4K3 it was 0%.
For the compound `Cn1ccc2ncnc(Oc3ccc(NC(=O)Nc4ccccc4)cc3)c21`, the “%Inh” value stood at 6% in the test with LYN; 9% in the test with LZK; 6% with MAK; 0% in the test with MAP3K15; 0% in the test with MAP3K1; 0% with MAP3K2. Further, the “%Inh” value came out at 11% in the test on MAP3K3, 10% in the test with MAP3K4, 0% in the test on MAP4K2 and 18% in the test on MAP4K3.
In the case of `CS(=O)(=O)c1ccc(-c2c(-c3ncn[nH]3)sc(N3CCOCC3)c2C#N)cc1`, the “%Inh” value in the test on LYN came out at 0%; with LZK, 0%; in the test on MAK, 36%; with MAP3K15, 0%; with MAP3K1, 26%; in the test on MAP3K2 it was 6%. Also, the “%Inh” value was 27% in the test on MAP3K3, 2% in the test on MAP3K4, 0% in the test on MAP4K2 and 0% in the test with MAP4K3.
With `CC1=C(C(=O)Nc2cc3cn[nH]c3cc2F)C(c2ccc(C(F)(F)F)cc2)CC(=O)N1` (stereo not drawn) [GSK429286], the “%Inh” value came out at 0% with LYN; 0% in the test on LZK; 0% in the test with MAK; 16% with MAP3K15; 30% in the test on MAP3K1; 3% with MAP3K2. The “%Inh” value in the test on MAP3K3, in the test on MAP3K4, in the test with MAP4K2 and in the test with MAP4K3 was 0% throughout.
In the case of `Cc1cc(NCC(c2ccccc2)c2ccccc2)nc(NCc2ccc(C(F)(F)F)cc2)n1` [GW497681], the “%Inh” value was 0% in the test on LYN; 11% in the test with LZK; 17% in the test with MAK; 0% in the test on MAP3K15; 0% with MAP3K1; 0% in the test on MAP3K2. Further, the “%Inh” value in the test with MAP3K3 is listed as 0%; in the test on MAP3K4, 22%; with MAP4K2 it was 0%; in the test on MAP4K3, 0%.
For the compound `Cc1cccc(-c2nc(C)cc(Nc3ccncc3)n2)n1` [GSK257997], the “%Inh” value in the test on LYN is listed as 0%; in the test with LZK, 0%; in the test with MAK, 16%; in the test on MAP3K15, 0%; in the test with MAP3K1 it was 21%; in the test with MAP3K2, 0%. Moreover, the “%Inh” value in the test on MAP3K3 was 0%; with MAP3K4, 14%; in the test with MAP4K2, 0%; with MAP4K3, 0%.
